SMILES strings stand for the structures. The campaign covered roughly 1,800 compounds. About 410 (23%) were called active. No rule for the calls is given here. Not all results are given here. Entries with a potency or affinity are not part of this list.

The assay is described as follows: Vero cell cytotoxicity, cytotoxicity control for flavivirus capping enzyme inhibitors (AID 588742). Particulars: Vero cells viability, cytotoxicity counter-screen; series mostly up to 40 µM. (In general: Counterscreens check selectivity or assay interference.)
With `O=C(CC(Nc1ccc(Cl)cc1Cl)C(=O)O)c1ccccc1` (stereo not given), the compound was classed as inactive.
The same measure for `Cc1c(Cl)cccc1NC(CC(=O)c1ccccc1)C(=O)O` (stereo not given): “inactive”; for `O=C(NNc1ccc(O)cc1)c1ccc(Br)cc1`: “inactive”.
The same measure for `Cc1cccc(NC(=O)CSc2nnc(-c3ccco3)c(-c3ccco3)n2)c1C`: “inactive”; for `Cc1ccc(O)c(NC2=C(Cl)C(=O)N(Cc3ccccc3)C2=O)c1`: “inactive”.
The same measure for `O=C1/C(=C2\C(=O)N(Cc3ccc(F)cc3)c3ccccc32)SC(=S)N1CCS(=O)(=O)O`: “inactive”.
Consider `Cc1ccc(S(=O)(=O)N2[C@@H](c3cccc(Cl)c3)C(C(=O)O)=CC[C@H]2c2ccc(C(C)C)cc2)cc1`, for which the compound was classed as inactive.
With `O=C(CSc1nc(O)c(Cc2ccccc2)c(=O)[nH]1)Nc1nnc(SCc2ccccc2)s1`, the result was inactive.
The same measure for `Oc1cc(CNC2CCCCC2)c(O)cc1CNC1CCCCC1`: “inactive”.
The same measure for `CC(C)C[C@H](N)c1nnc(SCC(=O)Nc2ccc(Br)cc2)o1`: “inactive”; for `Cc1ccc(S(=O)(=O)Cc2ccc(C(=O)N3CCC(C(N)=O)CC3)o2)cc1`: “inactive”.
For the compound `CC(C)c1cc2c(c(O)c1O)[C@@]13CCCC(C)(C)C1CC2OC3=O` (stereo not given in full), the call was inactive.
The same measure for `Cc1ccc(-c2csc(NS(=O)(=O)c3cccc(F)c3)n2)o1`: “inactive”.
The same measure for `CCc1c(C)sc(NC(=O)OC)c1C(=O)N1CCCCC1`: “inactive”.
The same measure for `O=C(O)c1ccccc1C(=O)c1ccc(Sc2ccc(Cl)cc2)c([N+](=O)[O-])c1`: “inactive”; for `Cc1sc(NC(=O)c2ccco2)c(C(c2ccncc2)N2CCOCC2)c1C` (stereo not given): “inactive”.
On to `CC1(C)CC(=O)C(C(c2ccco2)C2C(=O)CC(C)(C)CC2=O)C(=O)C1`, for which the compound was called inactive.
The same measure for `Cc1noc(NS(=O)(=O)c2ccc(NC(=O)c3ccccc3NS(=O)(=O)c3ccc(F)cc3)cc2)c1C`: “inactive”; for `C/C(=N/Nc1ccc(C(=O)O)cc1)c1ccc(O)c(O)c1O`: “inactive”; for `CCS(=O)(=O)c1nc(S(=O)(=O)c2ccc(C)cc2)c(N2CCOCC2)s1`: “inactive”.
The same measure for `O=C(O)c1ccc(/C=N/Nc2ccc(S(=O)(=O)N3CCCC3)cc2[N+](=O)[O-])cc1`: “inactive”; for `O=C1ON=C(c2ccccc2)/C1=C/c1ccc(-c2ccccc2[N+](=O)[O-])o1`: “inactive”; for `O=[N+]([O-])c1cc2c(cc1C=Nc1ccccc1)OCO2`: “inactive”.
The same measure for `Cc1ccc2nsnc2c1S(=O)(=O)N(CCO)Cc1cc2cc3c(cc2[nH]c1=O)OCCO3`: “inactive”; for `COc1cccc(/C=C2/C(=O)NN(c3ccc(F)cc3)C2=O)c1`: “inactive”; for `CCC(C)NC(=O)Cc1ccc(-c2ccccc2)cc1` (stereo not given): “inactive”.
On to `CC1=NN(c2nc(-c3ccc(Cl)cc3)cs2)C(=O)C1`, for which the call was inactive.
In the case of `CCCC(=Nc1ccc(N)cc1)C1=C(O)C(C(=O)OC)C(C)(C)CC1=O` (stereo not given), the call was inactive.
The same measure for `O=C1C(O)=C(O)C(=O)c2ccccc21`: “inactive”; for `COC(=O)c1ccc(-c2ccc(C(c3c(C)[nH][nH]c3=O)c3c(C)[nH][nH]c3=O)o2)cc1`: “inactive”; for `O=C(Nc1cccc(Oc2ccc(C(=O)O)c(C(=O)O)c2)c1)c1ccc(-c2ccccc2)cc1`: “inactive”.
The same measure for `CC1CCC(C(C)C)C2=C1C(C#N)(C#N)C(C#N)(C#N)C(c1ccccc1)N2` (stereo not given): “inactive”; for `Cc1ccc(-c2nn(-c3ccccc3)cc2/C=C2\SC(=S)N(CC(=O)O)C2=O)cc1`: “inactive”; for `CC1(C)CC(=O)C(=Cc2cn(CCC#N)nc2-c2ccc(Cl)cc2)C(=O)C1`: “inactive”.
The same measure for `O=C(Nc1ccc(Cl)cc1)C1c2cccc[n+]2CC(=O)N1Cc1ccc2c(c1)OCO2` (stereo not given): “inactive”.
Turning to `CCOc1cc(Br)cc(C(c2c(C(=O)O)[nH]c3ccccc23)c2c(C(=O)O)[nH]c3ccccc23)c1O`, the call was inactive.
The same measure for `Cc1nn(-c2ccccc2)c2c1C(c1cccs1)C(C#N)=C(N)O2` (stereo not given): “inactive”.
Take `Cc1ccc(CCNC(=O)C2CCN(S(=O)(=O)N3CCCCC3)CC2)cc1`: the result was inactive.
The same measure for `O=[N+]([O-])c1ccccc1-c1ccc(C(=S)N2CCCC2)o1`: “inactive”; for `O=[N+]([O-])c1ccccc1-c1ccc(C(=S)N2CCCCC2)o1`: “inactive”; for `O=C1NN(c2ccccc2)C(=O)/C1=C/c1ccc(-c2ccc(Cl)c(C(=O)O)c2)o1`: “inactive”.
The same measure for `O=C(O)c1ccc(Cn2cc(/C=C\[N+](=O)[O-])c3ccccc32)o1`: “inactive”.
The same measure for `COc1cc(-c2cccs2)cc(=O)c2c(C)oc(C)c12`: “inactive”; for `CCOc1ccc(/C=C2\SC(=S)N(CCC(=O)Nc3ccccc3C(=O)O)C2=O)cc1`: “inactive”.
Consider `COc1ccc(C(=O)Nc2cc(C(=O)c3ccccc3)c(C)oc2=O)cc1`, for which the compound was called inactive.
As to `Cc1oc(=O)c(NC(=O)c2ccccc2)cc1C(=O)c1ccccc1`, the call was inactive.
The same measure for `Cc1ccc(C(=O)c2coc3c2C(=O)C(=O)c2ccccc2-3)cc1`: “inactive”; for `O=C(COc1cccc2ccccc12)Nc1cc(Cl)ccc1C(=O)O`: “inactive”.
The same measure for `O=C1Nc2ccc(F)cc2C12Nc1ccccc1-c1nnc(SCc3ccccc3F)nc1O2` (stereo not given): “inactive”; for `CC1=NOC(=O)/C1=C\c1ccc(-c2ccc(Br)cc2C(=O)O)o1`: “inactive”; for `CCOC(=O)c1c(-c2ccc(C)c(C)c2)csc1NC(=O)C1CC=CCC1C(=O)O` (stereo not given): “inactive”.
The same measure for `COC(=O)COc1ccc(C2Nc3c(Cl)ccc(C(=O)O)c3C3C=CCC32)cc1` (stereo not given): “inactive”; for `N#C/C(=C(/O)CSc1ccccc1C(=O)O)c1nc2ccccc2s1`: “inactive”; for `COc1ccc(CC(=O)NCc2ccc3c(c2)cc(C)n3C)cc1`: “inactive”.
On to `CC1=NN(c2nc(-c3ccc(F)cc3)cs2)C(=O)C1`, for which the compound was called inactive.
The same measure for `CCC(C(=O)O)N1C(=O)/C(=C/C(C)=C/c2ccccc2)SC1=S` (stereo not given): “inactive”; for `CC(=O)Nc1ccc2nc(N)sc2c1`: “inactive”; for `COc1ccc(NCC(=O)N/N=C2\CCc3ccccc32)cc1`: “inactive”.
The same measure for `CCOC(=O)c1c(N)sc(=S)c2c1CCC2`: “inactive”; for `CCOC(=O)c1c(N)sc2c1CCS(=O)(=O)C2`: “inactive”.
For `CCCCC1=CC2=C(c3ccco3)C(=O)C(C)(OC(=O)c3ccc(OC)cc3)C(=O)C2=CN1C1CC1` (stereo not given), the result was inactive.
The same measure for `CC1=NOC(=O)/C1=C/c1ccc2c(c1)OCO2`: “inactive”.
The same measure for `CC(=O)c1ccc(NC(=O)CSc2nnc(-c3ccco3)c(-c3ccco3)n2)cc1`: “inactive”.
The same measure for `Nc1c(C(=O)O)sc2nc(-c3ccccc3)cc(-c3ccc(Cl)cc3)c12`: “inactive”; for `CCOC(=O)C1=C(O)/C(=C\c2ccc(CNC(=O)C(=O)Nc3ccccc3)o2)N=C1C`: “inactive”.

The values are drawn from PubChem BioAssay AID588742 (Southern Research Specialized Biocontainment Screening …, 2011).
